Reference: PubChem BioAssay (NCATS)
Where “and” joins values, the source holds several entries; their conditions need not be identical. Equal entries are not always repeated. Results filed as inconclusive are left out. A structure can be active in one record and inactive in another. Calls of active or inactive are those of the source. Unless noted, calls follow the shape of the dose curve; as a rule, active = well fitted curve in the direction sought with a large enough effect; inconclusive = small, poorly fitted or top-dose-only effect, or another doubt; inactive = no such curve, though single readings can be large; an effect the other way counts as inactive or inconclusive.

Assays:
[1] = qHTS Assay for Lipid Storage Modulators (AID 1519; calls by dose curve); conditions: Drosophila S3 cells, BODIPY lipid droplet/cell ratio, laser cytometry, cells loaded with oleic acid
Summary of the method: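 Cells seeded at 5,000 per well were treated with compounds over a concentration series and loaded with oleic acid (400 uM, as added). Lipid droplet fluorescence (488 nm excitation, 500-530 nm channel) was read by laser-scanning cytometry and normalized to 20 uM Triacsin C.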

[2] = biological target: Ubiquitin carboxyl-terminal hydrolase 1 (Homo sapiens) (UniProt O94782); assay: Inhibitors of USP1/UAF1: Pilot qHTS (AID 504865); conditions: purified USP1/UAF1, Ub-rhodamine cleavage fluorescence; series mostly up to 54.9 µM;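 also: rhodamine fluorescence freed from ubiquitin-rhodamine substrate followed over time; top concentration of the series differs between compounds; % is scaled to controls: 0 for no effect and ±100 for the full control effect; nearly all actives have a fitted effect of over 35% in size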
Sequence of Ubiquitin carboxyl-terminal hydrolase 1 (Homo sapiens) (O94782 whole entry, looked up): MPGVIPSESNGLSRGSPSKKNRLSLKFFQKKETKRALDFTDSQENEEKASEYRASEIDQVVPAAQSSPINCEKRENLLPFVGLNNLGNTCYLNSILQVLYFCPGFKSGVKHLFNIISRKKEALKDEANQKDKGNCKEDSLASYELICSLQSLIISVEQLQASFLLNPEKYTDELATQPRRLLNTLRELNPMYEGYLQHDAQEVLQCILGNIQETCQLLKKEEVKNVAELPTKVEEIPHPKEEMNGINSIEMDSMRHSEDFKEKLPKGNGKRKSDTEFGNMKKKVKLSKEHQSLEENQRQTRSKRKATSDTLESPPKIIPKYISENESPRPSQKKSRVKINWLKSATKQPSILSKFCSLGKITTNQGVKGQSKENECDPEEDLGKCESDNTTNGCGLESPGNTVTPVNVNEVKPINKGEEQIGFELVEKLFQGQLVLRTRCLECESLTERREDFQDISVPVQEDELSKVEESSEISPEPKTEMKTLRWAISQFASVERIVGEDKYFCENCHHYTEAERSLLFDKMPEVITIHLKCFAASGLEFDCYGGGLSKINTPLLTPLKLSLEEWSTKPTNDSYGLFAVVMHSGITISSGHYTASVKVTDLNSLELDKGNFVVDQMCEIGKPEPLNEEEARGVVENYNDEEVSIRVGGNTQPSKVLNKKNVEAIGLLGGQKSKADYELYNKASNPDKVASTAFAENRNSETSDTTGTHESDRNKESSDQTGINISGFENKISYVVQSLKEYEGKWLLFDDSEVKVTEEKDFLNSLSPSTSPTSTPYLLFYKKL
Summary of the method: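 USP1/UAF1 complex (1nM) preincubated with compound 15 min at room temperature, then Ub-Rho substrate (150nM final) added. Fluorescence read kinetically at 480/540 nm, 6 reads every 60 seconds. Buffer: 50mM HEPES pH 7.8, 0.5mM EDTA, 0.1 mg/ml BSA, 1mM TCEP, 0.01% Tween-20.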

[3] = biological target: ATP-dependent 6-phosphofructokinase (Trypanosoma brucei brucei) (UniProt O15648); assay: qHTS Assay to Find Inhibitors of T. brucei phosphofructokinase: hit validation (AID 492961);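 also: luminescence reports ADP formed as PFK phosphorylates fructose-6-phosphate with ATP; % is scaled to controls: 0 for no effect and ±100 for the full control effect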; conditions: T. brucei PFK, ADP-Glo luminescence; series mostly up to 24.3 µM
Sequence of ATP-dependent 6-phosphofructokinase (Trypanosoma brucei brucei) (O15648 whole entry, looked up): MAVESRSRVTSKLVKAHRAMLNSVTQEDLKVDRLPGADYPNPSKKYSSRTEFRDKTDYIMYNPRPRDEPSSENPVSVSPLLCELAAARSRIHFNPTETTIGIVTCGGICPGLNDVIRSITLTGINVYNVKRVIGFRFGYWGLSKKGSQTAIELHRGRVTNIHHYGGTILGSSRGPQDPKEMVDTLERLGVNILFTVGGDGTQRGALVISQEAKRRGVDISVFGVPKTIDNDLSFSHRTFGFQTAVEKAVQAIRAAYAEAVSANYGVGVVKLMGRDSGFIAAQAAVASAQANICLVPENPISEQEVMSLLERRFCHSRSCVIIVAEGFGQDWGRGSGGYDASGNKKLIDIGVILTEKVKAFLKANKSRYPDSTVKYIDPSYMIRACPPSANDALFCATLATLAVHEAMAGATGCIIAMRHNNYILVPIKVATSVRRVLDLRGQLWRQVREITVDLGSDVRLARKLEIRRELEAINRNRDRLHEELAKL
Summary of the method: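 Percent activity derived from corrected luminescence, normalized between 0x and 1x enzyme controls, then fitted to concentration-response curves. Conditions: 1.25 nM PFK, 0.1 mM ATP, 0.5 mM F6P, 45 min RT.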

[4] = biological target: Luciferin 4-monooxygenase (Photinus pyralis) (UniProt P08659); assay: Biochemical firefly luciferase enzyme assay for NPC (AID 624030);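 also: purified P. pyralis luciferase at 10 nM with luciferin and ATP substrate; 0% = DMSO and -100% = full luciferase inhibition by PTC124 control; nearly all actives have a fitted effect of over 70% in size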; conditions: purified P. pyralis luciferase, luminescence, 5 min; series mostly up to 58.6 µM
Sequence of Luciferin 4-monooxygenase (Photinus pyralis) (P08659 whole entry, looked up): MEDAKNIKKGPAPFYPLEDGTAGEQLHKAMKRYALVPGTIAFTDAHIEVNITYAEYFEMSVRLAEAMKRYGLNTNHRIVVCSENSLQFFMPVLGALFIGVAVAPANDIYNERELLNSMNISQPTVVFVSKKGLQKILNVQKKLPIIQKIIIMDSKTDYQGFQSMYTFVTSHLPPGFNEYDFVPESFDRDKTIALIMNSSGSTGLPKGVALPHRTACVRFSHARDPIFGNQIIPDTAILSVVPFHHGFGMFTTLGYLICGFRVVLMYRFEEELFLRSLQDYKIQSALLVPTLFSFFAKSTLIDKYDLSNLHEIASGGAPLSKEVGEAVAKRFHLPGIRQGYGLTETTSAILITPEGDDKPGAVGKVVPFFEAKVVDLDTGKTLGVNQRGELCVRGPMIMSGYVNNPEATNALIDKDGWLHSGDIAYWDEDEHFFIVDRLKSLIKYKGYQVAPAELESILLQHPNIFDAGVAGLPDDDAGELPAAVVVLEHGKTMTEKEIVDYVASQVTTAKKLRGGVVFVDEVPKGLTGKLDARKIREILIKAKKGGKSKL
Summary of the method: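 Counter-screen for direct inhibition of the luciferase enzyme by approved-drug library compounds, run at 10 nM enzyme in 50 mM Tris acetate (final). Luminescence was read within 5 min of enzyme-buffer addition and normalized to PTC124 versus DMSO (0%).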

[5] = qHTS profiling for inhibitors of Plasmodium falciparum proliferation (AID 504749);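 also: 0% = DMSO vehicle and full inhibition = artemisinin control; nearly all actives have a fitted effect of over 60% in size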; conditions: P. falciparum in erythrocytes, SYBR Green DNA, 72 h
Summary of the method: (§1)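 P. falciparum-infected erythrocytes (0.3% parasitemia, 2.5% hematocrit final) were exposed to compounds for 72 h at 37 C in 5% CO2, then lysed with SYBR Green buffer overnight at room temperature; parasite DNA fluorescence was normalized to artemisinin and DMSO controls.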

CP238 = assay: as above; conditions: P. falciparum in erythrocytes, SYBR Green DNA, 72 h; series mostly up to 12.8 µM
Summary of the method: as §1

CP262 = assay: as above; conditions: P. falciparum in erythrocytes, SYBR Green DNA, 72 h; series mostly up to 12.8 µM
Summary of the method: as §1

CP325 = assay: as above; conditions: P. falciparum in erythrocytes, SYBR Green DNA, 72 h; series mostly up to 12.8 µM
Summary of the method: as §1

ECU = assay: as above; conditions: P. falciparum in erythrocytes, SYBR Green DNA, 72 h; series mostly up to 12.8 µM
Summary of the method: as §1

FAB9 = assay: as above; conditions: P. falciparum in erythrocytes, SYBR Green DNA, 72 h; series mostly up to 12.8 µM
Summary of the method: as §1

HB3 = assay: as above; conditions: P. falciparum in erythrocytes, SYBR Green DNA, 72 h; series mostly up to 12.8 µM
Summary of the method: as §1

JCK = assay: as above; conditions: P. falciparum in erythrocytes, SYBR Green DNA, 72 h; series mostly up to 12.8 µM
Summary of the method: as §1

[6] = AP1 Signaling Pathway (AID 357; active = well fitted curve in either direction with a large enough effect, not every such curve was filed as active; also: % is scaled to controls: 0 for no effect and ±100 for the full control effect); conditions: ME-180 AP-1-bla reporter, EGF-induced, beta-lactamase ratio, 5 h; at 7.69 µM (top of the series) unless noted
Summary of the method: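 ME-180 cells with beta-lactamase reporter under AP-1 response element, stimulated with EC50 EGF; compounds tested in titration series, 5 h at 37 °C. CCF4 substrate added 2.5 h at room temperature; 460/530 nm emission ratio gave %activity and AC50.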

[7] = biological target: Cytochrome P450 1A2 (Homo sapiens) (UniProt P05177); assay: p450-cyp1a2 (AID 410; calls by dose curve; also: potency is read from the fitted curve at half-maximal effect;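 as to activity change, negative = inhibition: -100% = full effect of reference inhibitor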); conditions: recombinant CYP1A2, luciferin-ME demethylation, luminescence; series mostly up to 57 µM
Sequence of Cytochrome P450 1A2 (Homo sapiens) (P05177 whole entry, looked up): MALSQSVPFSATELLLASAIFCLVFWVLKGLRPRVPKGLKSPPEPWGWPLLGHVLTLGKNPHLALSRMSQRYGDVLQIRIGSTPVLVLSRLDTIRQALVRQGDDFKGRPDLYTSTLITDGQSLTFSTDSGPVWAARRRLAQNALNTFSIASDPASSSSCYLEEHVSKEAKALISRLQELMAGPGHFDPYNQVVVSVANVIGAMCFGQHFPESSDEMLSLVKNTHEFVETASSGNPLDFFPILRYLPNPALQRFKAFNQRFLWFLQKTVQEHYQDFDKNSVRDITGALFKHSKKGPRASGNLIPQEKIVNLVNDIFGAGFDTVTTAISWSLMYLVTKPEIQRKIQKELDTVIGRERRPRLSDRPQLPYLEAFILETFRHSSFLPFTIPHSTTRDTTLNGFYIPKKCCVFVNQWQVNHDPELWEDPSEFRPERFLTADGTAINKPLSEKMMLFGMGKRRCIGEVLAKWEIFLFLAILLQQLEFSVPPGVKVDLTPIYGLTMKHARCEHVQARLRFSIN
Summary of the method: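 Inhibition was calculated relative to 57 uM furafylline (full inhibition). The reaction used human CYP1A2 at 20nM with Luciferin-ME at its Km, 100uM, driven by an NADPH-regenerating system for 60 min at room temperature.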

[8] = NFAT Signaling Pathway (AID 444; active = well fitted curve in either direction with a large enough effect, not every such curve was filed as active;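 also: carbachol stimulus at about its EC50 of 1 µM final; % is scaled to controls: 0 for no effect and ±100 for the full control effect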); conditions: Jurkat NFAT-bla M1, carbachol, beta-lactamase ratio, 5 h; at 7.69 µM (top of the series) unless noted
Summary of the method: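 Jurkat cells carrying an NFAT-driven β-lactamase reporter and co-transfected muscarinic M1 receptor were treated with compound plus carbachol (1 uM final, an EC50 level) for 5 h at 37 °C. CCF4 loading followed for 1 h at RT; 460/530 nm ratio gave %activity.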

[9] = Stat Signaling Pathway (AID 446; active = well fitted curve in either direction with a large enough effect, not every such curve was filed as active;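 also: ME-180 cervical cancer cells given 40 pM IL-6 alongside compound; SIE-controlled beta-lactamase reporter measured as 460/530 nm FRET emission ratio; % is scaled to controls: 0 for no effect and ±100 for the full control effect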); conditions: ME-180 SIE beta-lactamase reporter, IL-6 stimulated, 5 h; at 7.69 µM (top of the series) unless noted
Summary of the method: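 ME-180 cells carrying a SIE-driven beta-lactamase reporter are stimulated with 40 pM IL-6 for 5 h at 37C in the presence of compound. The 460/530 nm FRET substrate ratio is read after 2.5 h at RT. Data are normalised to 300 pM IL-6 and to 125 nM JAK inhibitor controls.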

[10] = biological target: Glucocorticoid receptor (Homo sapiens) (UniProt P04150); assay: GR-GFP Redistribution (AID 450;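 active = compounds whose dose series gives a full or clear partial fitted curve of increased nuclear translocation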; also: potency is read from the fitted curve at half-maximal effect); conditions: U2OS GR-GFP nuclear translocation, laser cytometry, 2 h
Sequence of Glucocorticoid receptor (Homo sapiens) (P04150 whole entry, looked up, the tested form may be a part): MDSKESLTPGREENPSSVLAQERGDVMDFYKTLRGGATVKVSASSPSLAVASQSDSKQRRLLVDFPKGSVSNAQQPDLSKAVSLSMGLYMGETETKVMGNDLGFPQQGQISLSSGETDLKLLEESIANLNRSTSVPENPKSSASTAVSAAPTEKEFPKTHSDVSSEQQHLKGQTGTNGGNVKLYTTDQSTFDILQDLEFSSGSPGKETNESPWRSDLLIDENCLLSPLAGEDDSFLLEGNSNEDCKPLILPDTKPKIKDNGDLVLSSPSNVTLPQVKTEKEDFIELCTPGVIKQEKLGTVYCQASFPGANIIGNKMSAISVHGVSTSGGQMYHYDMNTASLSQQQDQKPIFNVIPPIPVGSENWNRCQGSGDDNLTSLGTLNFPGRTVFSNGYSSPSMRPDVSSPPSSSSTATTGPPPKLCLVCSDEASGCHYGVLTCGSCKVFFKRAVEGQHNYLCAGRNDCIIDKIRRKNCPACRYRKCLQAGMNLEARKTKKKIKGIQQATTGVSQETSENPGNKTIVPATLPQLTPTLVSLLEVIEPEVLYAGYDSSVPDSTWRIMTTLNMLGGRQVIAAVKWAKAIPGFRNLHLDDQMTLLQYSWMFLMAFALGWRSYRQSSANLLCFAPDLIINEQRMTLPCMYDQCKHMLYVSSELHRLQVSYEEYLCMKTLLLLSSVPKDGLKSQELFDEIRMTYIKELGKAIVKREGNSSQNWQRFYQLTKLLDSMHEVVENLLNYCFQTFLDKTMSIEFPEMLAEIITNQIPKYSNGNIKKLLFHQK

[11] = biological target: Glucocorticoid receptor (Homo sapiens) (UniProt P04150); assay: GR-EFC Redistribution (AID 451; calls by dose curve; also: potency is read from the fitted curve at half-maximal effect); conditions: CHO-K1 GR-EFC translocation, beta-gal luminescence, 2 h
Summary of the method: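 CHO-K1 cells stably expressing nuclear-localized β-gal enzyme acceptor and GR fused C-terminally to the enzyme donor fragment; ligand-driven nuclear translocation restores β-gal by complementation. Compounds titrated up to 46 uM final, 2 h at 37 °C; luminescence read.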

[12] = biological target: Mitogen-activated protein kinase 10 (Mus musculus) (UniProt Q61831); assay: JNK3 AlphaScreen Assay (AID 530; active = well fitted curve in either direction with a large enough effect, not every such curve was filed as active); conditions: JNK3 lysate, c-Jun phosphorylation; series mostly up to 57.1 µM
Summary of the method: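 JNK3 came from HepG2 lysates pre-activated with IL-1beta and TNF-alpha and phosphorylated biotinylated GST-cJun (1-79) at 10 uM ATP, pH 7.6, room temperature. Compounds were titrated. AlphaScreen signal used anti-phospho-cJun (Ser73) antibody.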

[13] = biological target: 3',5'-cyclic-AMP phosphodiesterase 4B (Homo sapiens) (UniProt Q07343); assay: qHTS Assay for Inhibitors of PDE-IV (AID 607; active = well fitted activation curve with a large enough effect in the main read-out, with a control signal flat, not every such curve was filed as active; also: % of control where 0% means no effect); conditions: HEK293 ACTOne CNG channel cells, membrane potential fluorescence; series mostly up to 22.9 µM
Sequence of 3',5'-cyclic-AMP phosphodiesterase 4B (Homo sapiens) (Q07343 whole entry, looked up): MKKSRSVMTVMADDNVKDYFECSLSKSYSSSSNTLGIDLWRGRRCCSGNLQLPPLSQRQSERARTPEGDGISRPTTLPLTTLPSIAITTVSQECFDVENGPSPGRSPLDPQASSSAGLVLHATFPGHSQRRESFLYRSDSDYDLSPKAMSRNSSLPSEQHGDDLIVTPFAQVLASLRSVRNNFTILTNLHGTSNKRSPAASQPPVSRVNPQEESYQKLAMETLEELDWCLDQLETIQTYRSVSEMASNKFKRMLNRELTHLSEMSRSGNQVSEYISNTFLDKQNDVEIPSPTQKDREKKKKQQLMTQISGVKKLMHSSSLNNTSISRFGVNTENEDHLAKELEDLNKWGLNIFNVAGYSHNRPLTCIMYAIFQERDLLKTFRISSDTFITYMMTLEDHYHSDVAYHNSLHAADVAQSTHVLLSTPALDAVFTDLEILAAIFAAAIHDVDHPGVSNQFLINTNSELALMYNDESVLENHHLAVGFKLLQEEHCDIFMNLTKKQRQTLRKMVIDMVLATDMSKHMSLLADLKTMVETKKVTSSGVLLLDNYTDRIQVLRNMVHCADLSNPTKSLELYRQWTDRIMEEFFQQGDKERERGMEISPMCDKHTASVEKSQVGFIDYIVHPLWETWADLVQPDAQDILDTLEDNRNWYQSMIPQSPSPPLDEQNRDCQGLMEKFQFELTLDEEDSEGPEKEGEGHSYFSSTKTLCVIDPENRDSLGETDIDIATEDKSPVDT
Summary of the method: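 HEK293 ACTOne cells with CNG channel (1000/well), endogenous PDE4; membrane potential dye, compounds up to 22.9 uM final. Fluorescence Ex 535/Em 590; RO 20-1724 (100 uM final) as reference.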

[14] = measured here: cell count channel max response
[15] = measured here: lipid channel max response
[16] = at 28.7 µM (top of the series), parasite line B

C=C1C2CC[C@@]3(C)C(c4ccoc4)OC(=O)C[C@@]13OC1CC(O)C(C)(C)C(CC(=O)OC)[C@@]12C (stereo partly drawn)
inactive: activity change, negative = inhibition ([1]; at 57.5 µM (top of the series)) -26.4% and -20.4% | Potency [2]
9.22% and 0.891%: max response [1, 14]
-12.6% and -14.6%: max response [1, 15]

O=c1[nH]cnc2c1ncn2C1OC(CO)C(O)C1O (stereo not drawn)
8.98% and -19.5% and -3.51%: max response [1, 14]
inactive: activity change, negative = inhibition ([1]; at 57.5 µM (top of the series)) 5.69% and -3.39% and 2.45% | outcome [3] | Potency [2] | outcome [4] | activity, negative = inhibition [5, 16] 13.3% | Potency (CP238) | Potency (CP262) | Potency (CP325) | Potency (ECU) | Potency (FAB9) | Potency (HB3) | Potency (JCK)
14% and -19.8% and 0.274%: max response [1, 15]

O=C(O)[C@H]1CCCN(CCC=C(c2ccccc2)c2ccccc2)C1
inactive and 31.6 µM (active): Potency [7]
-22.7%: max response [1, 14]
inactive: activity change, negative = inhibition [6] 3.95% [at 38 µM] | activity change, negative = inhibition [8] -15.6% [at 38 µM] | activity, negative = inhibition [9] 26.3% [at 38 µM] | Potency [10] > 46 µM | Potency [11] > 46 µM | Potency [12] | Potency [13] | activity change, negative = inhibition ([1]; at 57.5 µM (top of the series)) -4.66%
-26.7%: max response [1, 15]

CC(=O)N(CC(O)CN(C(C)=O)c1c(I)c(C(=O)NC[C@@H](O)CO)c(I)c(C(=O)NC[C@@H](O)CO)c1I)c1c(I)c(C(=O)NC[C@@H](O)CO)c(I)c(C(=O)NC[C@@H](O)CO)c1I
-17.3%: max response [1, 14]
-18.3%: max response [1, 15]
inactive: activity change, negative = inhibition [6] 2.7% [at 17.2 µM] | Potency [7] | activity change, negative = inhibition [8] -2.76% [at 17.2 µM] | activity, negative = inhibition [9] 4.45% [at 17.2 µM] | Potency [10] > 20.6 µM | Potency [11] > 20.6 µM | Potency [12] | Potency [13] | activity change, negative = inhibition ([1]; at 25.7 µM (top of the series)) 0.967% | outcome [3] | Potency [2] | outcome [4] | activity, negative = inhibition ([5]; at 12.8 µM (top of the series), parasite line A) 5.56% | activity, negative = inhibition ([5]; at 12.8 µM (top of the series), parasite line B) 6.47% | Potency (CP238) | Potency (CP262) | Potency (CP325) | Potency (ECU) | Potency (FAB9) | Potency (HB3) | Potency (JCK)

CN[C@@H](CC(C)C)C(=O)N[C@@H]1C(=O)N[C@H](CC(N)=O)C(=O)N[C@@H]2C(=O)N[C@H]3C(=O)N[C@H](C(=O)N[C@H](C(=O)O)c4cc(O)cc(O)c4-c4cc3ccc4O)[C@H](O)c3ccc(c(Cl)c3)Oc3cc2cc(c3O[C@H]2O[C@@H](CO)[C@@H](O)[C@@H](O)[C@@H]2O[C@@H]2C[C@](C)(N)[C@H](O)[C@H](C)O2)Oc2ccc(cc2Cl)[C@@H]1O
inactive: activity change, negative = inhibition [6] 4.27% [at 17.2 µM] | activity change, negative = inhibition [8] -5.38% [at 17.2 µM] | activity, negative = inhibition [9] 7.22% [at 17.2 µM] | Potency [10] > 20.6 µM | Potency [11] > 20.6 µM | Potency [12] | Potency [13] | activity change, negative = inhibition ([1]; at 25.7 µM (top of the series)) -2.11% | outcome [3] | outcome [4] | activity, negative = inhibition ([5]; at 28.7 µM (top of the series), parasite line A) 3.64% | activity, negative = inhibition [5, 16] 4.98% | Potency (CP238) | Potency (CP262) | Potency (CP325) | Potency (ECU) | Potency (FAB9) | Potency (HB3) | Potency (JCK)
3.37%: max response [1, 15]
5.45%: max response [1, 14]
